Screening results (PubChem BioAssay)
mHTT-CaM PPI inh: inhibitors of human mutant huntingtin-calmodulin interaction | P42858 | AlphaScreen His-mHTT/GST-CaM binding, luminescence | inhibition, % at 15 µM | actives 3.6% (n = 190,000);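 note: 0% = both proteins with DMSO and 100% = one protein alone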
Pf apPOL block: Pf-apPOL DNA polymerase inhibition; actives 0.25% (n = 210,000); Recombinant Pf-apPOL, molecular beacon fluorescence, 1.5 h; inhibition, % at 10 µM
* hit, by the source's call; i = inactive; · = no result shown; ! = a repeat was not active. Only a selection was taken, and hits are over-represented in it overall. Cut-off read from the data, not from the text of the source: active = inhibition above about 50%; inactive = the rest.

SMILES | mHTT-CaM PPI inh | Pf apPOL block
Cc1ccc(C2CC(c3cccs3)=NN2C(=O)CN(C)C(=O)C(C)C)cc1 (stereo unspecified) | 26.5 | -0.3
Cc1nc2ncccn2c1-c1csc(N)n1 | -1.4 | ·
CC(=O)Nc1nc2ccc(Br)cc2s1 | -3.0 | 0.5
CCCCC(=O)NC(c1ccccc1Cl)c1cc([N+](=O)[O-])c2cccnc2c1O (stereo unspecified) | 100.0* | -9.9
COc1ccc(CNC(=O)C2CCCN(c3cnn(Cc4ccccc4)c(=O)c3)C2)cc1 (stereo unspecified) | 14.9 | -2.7
O=C(NCc1cccc(F)c1)C1CCN(c2cncnc2N2CCCC2)CC1 | 16.6 | -9.1
O=C1C(=O)N(Cc2ccc(Cl)c(Cl)c2)c2ccccc21 | 93.0* | -3.1
Cc1sc(N)nc1-c1c[nH]c2ccccc12 | 94.5* | -11.6
Cc1ccc(-c2n[nH]c3c2CN(S(=O)(=O)c2cnc[nH]2)CC3)cc1 | 0.4 | -2.4
CC(=NCc1cccs1)c1c(C(F)(F)F)[nH]n(-c2nc3ccccc3s2)c1=O | -3.0 | 11.0
O=C(Nc1cc(C(F)(F)F)ccc1Cl)c1ccc(Br)cc1 | -19.0 | 2.2
Cn1nnnc1SCC(=O)NCCn1nc(-c2ccc(F)cc2)ccc1=O | -13.4 | -4.1
O=C(c1ccc2c(c1)OCO2)N1CCC2(CC1)NC(=O)N(Cc1ccccc1Cl)C2=O | 6.2 | -4.6
CCC(C)NC(=O)c1cn(-c2ccc(C)cc2)nn1 (stereo unspecified) | -9.3 | -1.6
CCn1cc(CN2CCC(C(=O)NCc3cccc(Cl)c3)CC2)c2cc(OC)ccc21 | 90.0* | 1.2
COc1ccc(OCC(=O)N2CCC3(CC2)Nc2cc(C)ccc2-n2cccc23)cc1 | 54.3* | 4.5
Cn1nc(-c2nc(-c3ccc(F)cc3)no2)c2c1CCN(C(=O)NC1CCCC1)C2 | 8.2 | 0.2
COCCCNC(=O)C1(C)CCC(=O)N1Cc1ccc(Cl)cc1 (stereo unspecified) | 2.5 | 0.9
O=C1OC(c2ccccc2)=C/C1=C1/c2ccccc2-c2ncccc21 | 67.0* | -1.2
COc1ccc(-c2csc(Nc3cccc(O)c3)n2)cc1 | 89.2* | -5.2
O=C1CC(c2ccc3c(c2)OCO3)CC2=C1C(c1ccc3c(c1)OCO3)Nc1ccccc1N2 (stereo unspecified) | 27.0 | -2.3
COc1ccc2cc3cc(C(=O)N4CCC(C)CC4)oc3nc2c1 | -3.0 | -2.9
NCCNc1ccc([N+](=O)[O-])cc1C(=O)Nc1cccc(Cl)c1 | 28.5 | 11.6
COc1ccc(C=Nc2c(-c3ccco3)nc3ccccn23)cc1OC | 33.0 | -6.5
CCCCCCN1C[C@@H](O)[C@H](n2cc(C3CC3)nn2)C[C@@H]1c1ccccc1 | 29.7 | -2.5
SMILES | mHTT-CaM PPI inh | Pf apPOL block
CC(C)c1nnc(NC(=O)c2cccc([N+](=O)[O-])c2)s1 | 2.9 | -5.8
O=S(=O)(CCc1ccccc1)n1cnc2ccccc21 | -9.0 | -4.0
Cc1ccc(NC(=O)N2CCC3(CC2)Nc2cc(F)ccc2-n2cccc23)c(C)c1 | 39.7 | -0.5
COc1ccc(NC2=CC(=NS(=O)(=O)c3ccc(Cl)cc3)c3ccccc3C2=O)cc1 | 35.0 | 0.0
CCN1CCN(c2ncc3c(n2)CCN(Cc2cc(F)cc(F)c2)C3)CC1 | 22.6 | -1.9
O=S(=O)(NCC(c1ccsc1)N1CCOCC1)c1cccs1 (stereo unspecified) | -23.2 | -2.6
CC12C=CC(=O)C1(C)C(=O)C=C2 (stereo unspecified) | · | -4.7
N#C/C(=C\c1ccc(O)c(Br)c1)c1nc(-c2cccc([N+](=O)[O-])c2)cs1 | 7.0 | -1.3
CC1=CC(=NS(=O)(=O)c2ccc(Cl)cc2)C(C)=CC1=O | 65.0* | -1.6
COCCC(=O)N1CCC(n2c(-c3ccco3)nc3cccnc32)C1 (stereo unspecified) | 2.7 | -2.6
CN(C)c1ccc(CNc2ccc3c(c2)ncn3C(C)(C)C)cc1 | 78.0* | -3.5
COc1ccc(O)c(-c2cc(-c3ccccc3C)[nH]n2)c1 | 68.6* | 6.8
CCOC(=O)c1cnc2nc(C)ccc2c1Nc1ccc(Cl)cc1 | 65.7* | -8.4
Cc1cc(NC(=O)c2ccc(-n3ccnc3)nn2)no1 | 53.6* | 17.1
CC(C)N1C/C(=C\c2cccs2)C(=O)/C(=C/c2cccs2)C1 | 54.0*! | 4.9
COCCCNC(=O)C1CCN(Cc2cc3ccccc3n2Cc2ccc(C)cc2)CC1 | 76.2* | -4.2
CCN(CC)Cc1c(O)ccc2c(=O)c(-c3ccccc3OC)c(C)oc12 | -6.4 | -0.4
CC(=O)N1N=C(c2ccccc2)CC1c1ccc(N(C)C)cc1 (stereo unspecified) | 19.0 | -7.3
COC(=O)c1ccc(C2c3c(oc4ccccc4c3=O)C(=O)N2CCCO)cc1 (stereo unspecified) | -4.0 | -12.6
COc1cccc(CNC(=O)C2(C)Cc3ccccc3C(=O)N2CCC(C)C)c1 (stereo unspecified) | 3.7 | -1.2
Cc1ccc(S(=O)(=O)N=C2C=CC(=O)C=C2)c(C)c1 | 39.0 | -7.4
COCCn1cc2c3c(cccc31)CN(C(=O)Cc1cccc(OC)c1)CC2 | 45.8 | -5.6
CC(C)S(=O)(=O)c1cccc(-c2nnc(NC(=O)c3ccc4c(c3)CCCC4)o2)c1 | 50.9* | -17.9
O=C(NCCc1ccccc1)C1CCN(Cc2ccccc2)CC1 | -0.7 | 9.3
O=C(NCc1ccccn1)C1Cc2ccccc2N2CCN(c3ccccc3)CC12 (stereo unspecified) | 37.5 | -11.5
SMILES | mHTT-CaM PPI inh | Pf apPOL block
O=S(=O)(c1ccc(-c2csc(=Nc3ccccc3)n2CCO)cc1)N1CCCCC1 | 45.0 | 5.5
CC(=O)N1CCc2c(sc(NC(=O)c3coc4ccccc4c3=O)c2C#N)C1 | -0.7 | 1.6
N#CC1=C(N)Oc2n[nH]c(-c3ccccc3)c2C12C(=O)Nc1ccccc12 (stereo unspecified) | 3.0 | -1.8
O=C(CN1C(=O)C(c2ccccc2)=NC12CCCCCC2)Nc1ccc(Cl)cc1 | 99.6* | -7.3
NC1=NC(=O)/C(=C/c2ccc(-c3ccccc3[N+](=O)[O-])o2)S1 | 59.0* | -11.8
COc1ccccc1NC(=O)N1CC(C)Oc2ccc(C)cc21 (stereo unspecified) | -1.7 | -3.9
COc1cc(C2C(C#N)=C(N)Oc3n[nH]c(-c4cccs4)c32)cc(OC)c1O (stereo unspecified) | 19.0 | 6.9
COc1ccc2c(c1)c(CN1CCC(C(=O)NCCc3ccco3)CC1)cn2C | 7.2 | -1.6
COc1ccccc1C1NC(=O)NC(C)=C1C(=O)Nc1ccc(F)c(F)c1 (stereo unspecified) | 6.0 | 0.3
CC(C)(C)NC(=O)c1nn2c(c1Cl)NC(c1ccccc1)CC2C(F)(F)F (stereo unspecified) | 11.0 | 2.3
CCCCOc1ccc(CNc2ccc3c(c2)OCO3)cc1 | 91.5* | 0.0
COc1ccc(C(=O)Nc2nc3n(n2)C(c2ccccc2)C=C(c2ccccc2)N3)cc1 (stereo unspecified) | 61.0* | 0.1
O=C(Nc1nccs1)C(c1ccccc1)n1cccc1 (stereo unspecified) | 34.9 | 5.3
COc1ccc(-c2nc(C(=O)NC3CC3)cs2)c(Cl)c1 | 1.7 | 93.5*
O=C(CN1N=C(c2ccc(Cl)cc2)CCC1=O)NCCN1CCc2ccccc2C1 | 52.0* | -9.4
Nc1ccc(S(=O)(=O)c2ccc(N)c(N)c2)cc1N | 8.7 | 48.1
COc1ccc(-n2nc3c(c2NC(=O)/C=C/c2ccccc2)CSC3)cc1 | 52.0* | -1.3
